From PubChem BioAssay (NCATS)
Records with an inconclusive call do not appear. Calls of active or inactive are those of the source. Calls follow the shape of the dose curve; as a rule, active = well fitted cell-killing curve with a large enough effect; inconclusive = small, poorly fitted or top-dose-only effect, or effect the other way; inactive = no such curve, though single readings can be large or run the other way.

Assay: Viability qHTS for spleen associated tyrosine kinase inhibitor (SYKi) drug resistant MV4-11 cells (AID 1963824); also: nearly all actives have a fitted effect of over 35% in size
Conditions: SYKi-resistant MV4-11 viability, CellTiter-Glo, 72 h; series mostly up to 45 µM
Procedure, shortened: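 SYK-inhibitor-resistant MV4-11 AML cells were seeded at 500 per well onto compound and cultured 72 hours (37 °C, 5% CO2). CellTiter-Glo was then added, and after 10 min at room temperature, luminescence gave viability.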
Potency is read from the fitted curve at half-maximal effect.

Row | SMILES | Potency
1 | CCC(=O)OCC(=O)[C@@]1(OC(=O)CC)[C@@H](C)C[C@H]2[C@@H]3CCC4=CC(=O)C=C[C@]4(C)[C@@]3(F)[C@@H](O)C[C@@]21C | 20.6 µM (active)
2 | CC(C)n1cnc2c(-c3cnc(N)nc3)nc(N3CCOCC3)nc21 | 3.17 µM (active)
3 | CN(C)c1ccc2c(c1)OC(N)=C(C#N)C2c1cccc(C(F)(F)F)c1 (stereo not drawn) | 0.184 µM (active)
4 | CC(=O)Nc1nc(C)c(-c2nc(N3CCCC(O)C3)no2)s1 (stereo not drawn) | 16.4 µM (active)
5 | CC(=O)N[C@@H](C(=O)O[C@H]1CCC(C)(C)[C@@H]2CCC3=C(COC3=O)[C@@]12C)C(C)C | inactive
6 | COc1cn(-c2ccc(-n3cccn3)cc2F)nc(-c2ccnn2-c2ccccc2)c1=O | inactive
7 | COc1cc(F)c(F)c(Nc2ccc(I)cc2F)c1NS(=O)(=O)C1(CC(O)CO)CC1 (stereo not drawn) | 0.58 µM (active)
8 | Cc1ccnc(NC(=O)C(C)c2cccc(C(=O)c3ccccc3)c2)c1 (stereo not drawn) | 23.1 µM (active)
9 | Nc1cccc(CNC(=O)c2ccc(Oc3ccc(OCc4cccc(F)c4)cc3)nc2)c1 | 16.4 µM (active)
10 | COc1ccc(C2(CNC(=O)[C@](C)(Cc3c[nH]c4ccccc34)NC(=O)Nc3ccc([N+](=O)[O-])cc3)CCCCC2)nc1 | 20.6 µM (active)
11 | CC1(C)C=Cc2c(ccc3c2[N+]([O-])=C2C3(O)CC34NC(=O)C5(CCCN5C3=O)CC4C2(C)C)O1 (stereo not drawn) | inactive
12 | C=C1CCC2[C@](C)(CO)CCC[C@@]2(C)[C@@H]1CCC1=CCOC1=O (stereo partly drawn) | 7.18 µM (active)
13 | CC1CC2(O)OC(=O)C3=C2C(CCC3)[C@@]12C[C@@H](c1ccoc1)OC2=O (stereo partly drawn) | inactive
